# Data published in publication PMC9574860, “Chemical Toolkit for PARK7: Potent, Selective, and High-Throughput” (Journal of Medicinal Chemistry, 2022).
# The campaign covered roughly 7,900 compounds. About 400 (5.1%) showed an effect of 50% or more. The sample as a whole holds a higher share of strong results than the screen did.
# Molecular target: Parkinson's disease protein 7 (PARK7/DJ1) (human, UniProt Q99497)
# Assay: primary screen, percent inhibition; read as competition with a fluorescent probe by fluorescence polarization; higher = more effect of the substance
# Conditions: 100 µM
# How it was run: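 Covalent fragments at 100 μM final were incubated 2 h with 0.2 μM PARK7, then 20 nM probe JYQ-107 added for a further 2 h. Fluorescence polarization read at 480/520 nm; relative FP loss versus reference controls gave remaining enzyme activity.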
# Parkinson's disease protein 7 (PARK7/DJ1), sequence (Q99497 whole entry, looked up): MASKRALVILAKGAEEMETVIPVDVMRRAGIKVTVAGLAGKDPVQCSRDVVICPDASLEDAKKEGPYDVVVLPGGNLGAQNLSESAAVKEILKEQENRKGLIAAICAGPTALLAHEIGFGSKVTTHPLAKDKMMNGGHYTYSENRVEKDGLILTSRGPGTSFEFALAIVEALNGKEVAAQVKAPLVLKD
row,SMILES,Inhibition % [%]
1,C=CC(=O)N1CCC(c2nc(C(F)(F)F)c[nH]2)CC1,0.0839
2,CN(Cc1cccc(F)c1)S(=O)(=O)F,8.98
3,CCc1ccc(C=CS(=O)(=O)Nc2onc(C)c2C)cc1,4.3
4,CC(C)(C)OC(=O)c1cc2ccc(B3OC(C)(C)C(C)(C)O3)cc2[nH]1,7.8
5,Fc1ccc(C2=NOC(CCl)C2)cc1 (stereo not drawn),-2.86
6,O=C(c1cccs1)N1CCC(CS(=O)(=O)F)CC1,35.6
7,Cl.O=C(CCl)c1ccncc1,95.3
8,C=CC(=O)Nc1ccc2c(c1)N(C)CCO2,52.4
9,Cc1csc(NS(=O)(=O)c2cccc(S(=O)(=O)F)c2)n1,83.9
10,C=CC(=O)N1CCC(c2ccc(C)nc2)CC1,4.08
11,N#Cc1ncn(CCC(=O)NCc2ccc(F)cc2)n1,7.22
12,C=CC(=O)N1CC(n2nc(C)nc2C)C1,9.38
13,Cc1ccc(CNC(=O)n2ccnc2)cc1,104
14,COCc1cccnc1C#N,2.34
15,FC(F)(F)c1ccccc1OCC1CO1 (stereo not drawn),11.7
16,CC1CCN(C(=O)C=Cc2cn(C)c(=O)n(C)c2=O)CC1,10.9
17,COc1ccc(NC(=O)CCl)cc1,55.2
18,O=C1NC(c2ccccc2)C12CCCC2 (stereo not drawn),3.32
19,O=c1[nH]c(-c2ccc(S(=O)(=O)F)cc2)nc2ccccc12,13
20,O=S(=O)(F)c1ccc(S(=O)(=O)Nc2ccsc2)cc1,27.7
21,Cc1ccc(C=CS(=O)(=O)NCCC(=O)O)cc1,5.97
22,Cc1ccc(S(=O)(=O)F)c2c1NCCC2,4.21
23,COc1ccccc1-c1nnc(-c2ccc(S(=O)(=O)F)cc2)o1,9.83
24,Cc1ccc(C(=O)O)cc1S(=O)(=O)F,99.4
25,COc1ccc(NC(=O)CCl)cc1S(=O)(=O)N(C)C,9.41
26,CC(=O)NCCc1cc(C(=O)CCl)ccc1F,83.3

row,SMILES,Inhibition % [%]
1,Cc1ccc(C=C(C#N)C(N)=O)c(C)c1,4.01
2,Cc1cc(C=C(C#N)C(=O)N2CCC2)c(C)n1CC(C)C,-2.1
3,CC(NC(=O)CCl)c1cccs1 (stereo not drawn),9.37
4,O=C(c1cccs1)N1CCCCC1CCS(=O)(=O)F (stereo not drawn),84.1
5,CC1CC1C(=O)N1CCOC(CS(=O)(=O)F)C1 (stereo not drawn),11.8
6,COc1nc(C#N)sc1C,2.94
7,NC(=O)C1CCCCN1C(=O)CCl (stereo not drawn),12.3
8,C=CC(=O)NCc1nc2c(s1)COCC2,5.36
9,CC1(C)NC(=O)C1(C)C,2.57
10,OB(O)C1CCN(Cc2cc3c(cn2)OCCO3)C1 (stereo not drawn),21.4
11,Cn1ncnc1NS(=O)(=O)c1ccc(S(=O)(=O)F)cc1,5.71
12,O=C(CCl)NCC(=O)c1ccccc1,4.23
13,C=CC(=O)Nc1cnc2c(C)cccn12,8.53
14,Cl.N[C@@H]1CC[C@H](CS(=O)(=O)F)C1 (racemic),22.9
15,C#CCN1CCN(c2oc(-c3ccco3)nc2C#N)CC1,53.7
16,CN(Cc1ccc(Cl)s1)C(=O)CCl,30.4
17,N#CC(=Cc1ccccc1)C(=O)O,0.493
18,C=CC(=O)N1CCCCC1CS(C)(=O)=O (stereo not drawn),5.69
19,C=CC(=O)NC(C)c1c(C)nn(CC(F)(F)F)c1C (stereo not drawn),4.48
20,C=CC(=O)NCc1noc2c1CCCC2,4.47
21,N#Cc1c(N)nc2n1CCS2,4.18
22,CC(c1ccccc1)N(C)C(=O)Cn1cnc(C#N)n1 (stereo not drawn),7.46
23,CCN1CCN(c2oc(C3CC3)nc2C#N)CC1,1.62
24,C=CC(=O)N1CC2(CCOCC2)c2ccccc21,7.61
25,C=CC(=O)NCCCc1cnn(C)n1,5.99
26,O=C(CCl)N(Cc1ccco1)c1ccccc1,17.8

row,SMILES,Inhibition % [%]
1,C=CC(=O)N1CC(S(=O)(=O)N2CCc3ccccc32)C1,3.57
2,O=C(CCl)c1c[nH]c2ccccc12,37.9
3,Cc1ccc(S(=O)(=O)F)nn1,65.4
4,O=C(c1cccc(S(=O)(=O)F)c1)N1CCCn2ncc(C3CC3)c21,6.74
5,COc1ccc(NC(=O)CCCl)cc1,4.56
6,Cl.O=S(=O)(F)CCC1CCCCN1 (stereo not drawn),1.97
7,N#Cc1c(-c2ccccc2)nc(S)[nH]c1=O,13.2
8,COc1cc(C=C(C#N)C(N)=O)ccc1OC(C)C,4.85
9,O=C(O)c1cc(S(=O)(=O)F)ccc1Cl,7.95
10,C=CC(=O)N1CCCC2(CCCOC2)C1 (stereo not drawn),11.3
11,CC(C)(C)OC(=O)N1CCCC(S(=O)(=O)F)C1 (stereo not drawn),10.7
12,CCc1nccn1S(=O)(=O)c1cc(C)c(OC)cc1C,7.23
13,C=CC(=O)N1CCC(n2cccc2)CC1,6.94
14,N#CC1(NC(=O)CCl)CCC1,20.1
15,O=C(O)C=CC(=O)Nc1ccc(F)c(Cl)c1,8.72
16,Cc1csc(C(C#N)=Cc2cnn(C)c2)n1,11.9
17,O=C(CCCl)NC1CCCc2ccccc21 (stereo not drawn),2.39
18,CC(C)CC(=O)Nc1ccc(C(=O)CCl)cc1,3.15
19,O=C(CCl)NC1CCN(C(=O)CCc2ccccc2)CC1,11.9
20,C=CC(=O)N1CCC(C#N)(COC)CC1,5.2
21,CCOC(=O)C1CCN(C(=O)CCl)CC1,19.7
22,C=CC(=O)NCc1coc2ccccc12,7.72
23,CC1CCc2ccccc2N1C(=O)CCl (stereo not drawn),100
24,N#CN(Cc1nnc(C2CCC2)o1)c1ccc(F)c(Cl)c1,-0.412
25,O=C(CCl)NC(=O)Nc1ccc2c(c1)OCCO2,7.05
26,C=CC(=O)N1CCOc2ccccc21,9.1

row,SMILES,Inhibition % [%]
1,COc1ccc2nc(C#N)ccc2c1,3.18
2,C=C(C)c1nc(C#N)c(NCc2ccccc2)o1,9.08
3,Nc1ccc2nc(S)ccc2c1,67.6
4,C=CC(=O)N1CC(S(=O)(=O)c2ccccc2F)C1,5.39
5,O=c1onc(-c2ncccn2)n1Cc1ccccc1F,1.26
6,O=C1CC2(CCNCC2)N1,3.72
7,CCc1cc2c(=O)n(CCS(=O)(=O)F)cnc2s1,9.17
8,CC(=O)Nc1ccc(C(=O)CCl)cc1,82.5
9,COc1ccc(C2CCCN2C(=O)n2ccnc2)cc1 (stereo not drawn),6.77
10,O=C(Nc1cccc(S(=O)(=O)F)c1)c1ccoc1C(F)(F)F,96.8
11,CN(C)S(=O)(=O)c1ccc(NC(=O)CCl)cc1,84.2
12,O=c1[nH]nc(-c2ccco2)o1,50.5
13,Cc1ccc(C(C)NC(=O)Cn2cnc(C#N)n2)cc1C (stereo not drawn),3.5
14,CC1CC(Sc2nccc(C(F)(F)F)n2)C(=O)O1 (stereo not drawn),3.32
15,O=C(O)[C@H]1CCCN1C(=O)C=Cc1ccccc1F,8.2
16,C=CC(=O)N1CCN(c2ccc(C)o2)C(=O)C1,5.39
17,O=C(Nc1ccccc1F)N1CCC(C2OCCO2)CC1,5.67
18,NC(=O)c1c(NC(=O)CCl)sc2c1CCC2,38.6
19,CN(C(=O)CCCl)c1ccccc1,9.16
20,CCOc1cc(C)ccc1S(=O)(=O)n1cccn1,0.108
21,COc1ccccc1COCC1CO1 (stereo not drawn),4.72
22,O=C(CCl)Nc1ccc(Cl)cc1Cl,18
23,CC(=O)N1c2ccc(C(=O)CCl)cc2CC1C (stereo not drawn),5.96
24,COC(=O)Nc1ccc(S(=O)(=O)F)cc1[N+](=O)[O-],101
25,CN(Cc1ccc(Br)cc1)C(=O)CCl,52.8
26,Cc1csc(-n2c(C)cc(C(=O)CCl)c2C)n1,51

row,SMILES,Inhibition % [%]
1,c1ccc(OCC2CO2)cc1 (stereo not drawn),9.6
2,O=S(=O)(F)c1ccc(S(=O)(=O)Nc2nccs2)cc1,64
3,C=CC(=O)N1CCOCC1CC(F)F (stereo not drawn),17
4,COC[C@@H]1C[C@H](OC)CN1C(=O)c1c[nH]c(C#N)c1,1.56
5,Cc1cc(C=C(C#N)C(N)=O)c(C)n1C1CC1,2.13
6,O=C(CCl)N1CCCC2CCCCC21 (stereo not drawn),14.1
7,CCCn1c(C)cc(C(=O)CCl)c1C,56
8,COc1cccc(NC(=O)CN(C)C(=O)CCl)c1,95.9
9,O=C(CCl)N1CCC(Cc2ccccc2)CC1,31.1
10,C#CCN(c1cnc(C#N)cn1)C1CCCC1,1.73
11,O=C(CCl)c1ccc(Cl)cc1,75.6
12,C=CC(=O)N1CC(C)S(=O)(=O)C(C)C1 (stereo not drawn),5.08
13,N#Cc1ccccc1OS(=O)(=O)c1nccs1,25.6
14,Cc1csc(CC(=O)NNC(=O)CCl)n1.Cl,0.415
15,Cc1cc(C)n(CC2CCCN2C2CC(C)OC2=O)n1 (stereo not drawn),-2.43
16,O=S(=O)(F)c1ccc(F)cc1,2.62
17,O=S(=O)(F)c1ccc2cnccc2c1,86.1
18,Cc1cc(NC(=O)CCl)no1,3.42
19,C=CC(=O)N1CCC(CCC#N)CC1,8.36
20,O=C(CCl)Nc1ccc2c(c1)NC(=O)CO2,32.7
21,CCn1nc(C)c(C(=O)CCl)n1,13.1
22,CS(=O)(=O)NCCc1ccc(C(=O)CCl)cc1,82.8
23,O=C(CCl)Nc1ccc(S(=O)(=O)N2CCCCC2)cc1,92.7
24,N#Cc1ncn(Cc2c(F)cccc2Cl)n1,0.988
25,C=CC(=O)N1CCc2nc(-c3ccccc3)sc2C1,16.7
